Measurements as given in PubChem BioAssay (EPA / NIEHS).
Results filed as inconclusive are left out. The source made the active and inactive calls. How the source made its calls, unless noted: active means hit-call score of the fitted dose curve at least 0.9, where 1 is the maximum; inactive means score below 0.9.

Assays:
[1] = biological target: Paired box protein Pax-6 (Homo sapiens) (UniProt P26367); test: ATG_Pax6_CIS: Attagene CIS-FACTORIAL HepG2 Assay for human Paired Box 6 (PAX6) (AID 2282956); conditions: HepG2 CIS-FACTORIAL PAX6 reporter transcription, RNA readout; actives raise or lower the signal
Sequence of Paired box protein Pax-6 (Homo sapiens) (P26367 whole entry, looked up): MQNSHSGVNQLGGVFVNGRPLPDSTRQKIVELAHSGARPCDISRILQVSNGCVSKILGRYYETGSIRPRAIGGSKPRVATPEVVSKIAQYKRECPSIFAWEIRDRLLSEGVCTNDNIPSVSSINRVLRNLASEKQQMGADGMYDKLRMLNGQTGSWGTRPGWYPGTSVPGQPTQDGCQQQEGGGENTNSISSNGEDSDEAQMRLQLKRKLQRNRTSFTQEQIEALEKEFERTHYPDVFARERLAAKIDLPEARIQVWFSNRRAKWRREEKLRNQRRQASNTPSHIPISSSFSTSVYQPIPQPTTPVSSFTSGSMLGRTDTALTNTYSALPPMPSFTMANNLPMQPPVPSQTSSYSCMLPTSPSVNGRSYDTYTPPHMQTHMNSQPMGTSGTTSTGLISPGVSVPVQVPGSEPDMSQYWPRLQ
Procedure, shortened: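 Read-out is reporter transcript level, measured by RT-PCR with fluorescent primer extension and capillary electrophoresis after 24 h dosing of transfected HepG2 cells. Activity in either direction fitted relative to DMSO control.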

[2] = ATG_PXRE_CIS: Attagene CIS-FACTORIAL HepG2 Assay for human Pregnane X Receptor Element (PXRE) (AID 2282957); conditions: HepG2 Attagene CIS-FACTORIAL PXRE reporter, mRNA; actives raise or lower the signal
Procedure, shortened: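 Reporter transcripts under endogenous PXR-responsive cis-regulation quantified from total RNA of transfected HepG2 cells 24 h post-dosing, via RT-PCR with fluorescent primer extension and capillary electrophoresis. Gain or loss of signal fitted against DMSO baseline.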

[3] = ATG_Sox_CIS: Attagene CIS-FACTORIAL HepG2 Assay for human SRY-box transcription factor (SOX) (AID 2282960); conditions: HepG2 Attagene cis-factorial SOX reporter, mRNA; actives raise or lower the signal
Procedure, shortened: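 Cells were transfected with reporter constructs under cis-regulatory promoters, then exposed to chemicals for 24 h. Reporter transcripts were quantified by fluorescence after RT-PCR and capillary electrophoresis; activity was fitted in both directions against DMSO.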

[4] = biological target: Transcription factor Sp1 (Homo sapiens) (UniProt P08047); test: ATG_Sp1_CIS: Attagene CIS-FACTORIAL HepG2 Assay for human Specificity Protein 1 (Sp1) (AID 2282961); conditions: HepG2 Sp1 cis-reporter transcription, actives raise or lower the signal
Sequence of Transcription factor Sp1 (Homo sapiens) (P08047 whole entry, looked up): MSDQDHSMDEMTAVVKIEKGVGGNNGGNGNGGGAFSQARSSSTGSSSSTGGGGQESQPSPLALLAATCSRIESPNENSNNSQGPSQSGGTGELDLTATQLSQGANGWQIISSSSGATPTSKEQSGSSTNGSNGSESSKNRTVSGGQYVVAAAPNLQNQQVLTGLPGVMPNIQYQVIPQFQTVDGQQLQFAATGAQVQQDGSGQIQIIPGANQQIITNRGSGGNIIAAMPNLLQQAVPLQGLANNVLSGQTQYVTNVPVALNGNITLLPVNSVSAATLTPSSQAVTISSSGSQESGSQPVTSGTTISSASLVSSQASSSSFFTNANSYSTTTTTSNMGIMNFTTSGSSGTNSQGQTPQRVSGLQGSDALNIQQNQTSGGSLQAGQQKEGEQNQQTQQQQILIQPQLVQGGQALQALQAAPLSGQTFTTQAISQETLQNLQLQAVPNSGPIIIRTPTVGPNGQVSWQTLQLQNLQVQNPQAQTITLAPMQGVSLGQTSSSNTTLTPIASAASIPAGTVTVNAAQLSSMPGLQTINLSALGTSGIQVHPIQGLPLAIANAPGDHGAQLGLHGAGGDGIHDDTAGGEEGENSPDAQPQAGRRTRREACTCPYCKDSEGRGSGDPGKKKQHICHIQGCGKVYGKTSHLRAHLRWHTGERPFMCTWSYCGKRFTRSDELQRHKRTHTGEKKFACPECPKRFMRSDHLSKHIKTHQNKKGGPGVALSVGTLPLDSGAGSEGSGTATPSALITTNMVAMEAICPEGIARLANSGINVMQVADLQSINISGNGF
Procedure, shortened: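 Measures mRNA induction of an Sp1-linked reporter in HepG2 cells 24 h post-dosing. Multiplexed reporters read by RT-PCR and capillary electrophoresis; DMSO serves as negative control and baseline.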

[5] = ATG_SREBP_CIS: Attagene CIS-FACTORIAL HepG2 Assay for human Sterol Regulatory Element Binding (SREBP) (AID 2282962); conditions: HepG2 Attagene cis-factorial SREBP reporter, mRNA; actives raise or lower the signal
Procedure, shortened: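 Endogenous SREBP activity read as cis-element-driven reporter transcript in transiently transfected HepG2, 24 h post-dosing; quantified via RT-PCR plus capillary electrophoresis of fluorescent fragments. Gain or loss of signal fitted relative to DMSO baseline.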

[6] = biological target: Signal transducer and activator of transcription 3 (Homo sapiens) (UniProt P40763); test: ATG_STAT3_CIS: Attagene CIS-FACTORIAL HepG2 Assay for human Signal Transducer and Activator of Transcription 3 (STAT3) (AID 2282963); conditions: HepG2, Attagene cis-factorial STAT3 reporter transcription; actives raise or lower the signal
Sequence of Signal transducer and activator of transcription 3 (Homo sapiens) (P40763 whole entry, looked up): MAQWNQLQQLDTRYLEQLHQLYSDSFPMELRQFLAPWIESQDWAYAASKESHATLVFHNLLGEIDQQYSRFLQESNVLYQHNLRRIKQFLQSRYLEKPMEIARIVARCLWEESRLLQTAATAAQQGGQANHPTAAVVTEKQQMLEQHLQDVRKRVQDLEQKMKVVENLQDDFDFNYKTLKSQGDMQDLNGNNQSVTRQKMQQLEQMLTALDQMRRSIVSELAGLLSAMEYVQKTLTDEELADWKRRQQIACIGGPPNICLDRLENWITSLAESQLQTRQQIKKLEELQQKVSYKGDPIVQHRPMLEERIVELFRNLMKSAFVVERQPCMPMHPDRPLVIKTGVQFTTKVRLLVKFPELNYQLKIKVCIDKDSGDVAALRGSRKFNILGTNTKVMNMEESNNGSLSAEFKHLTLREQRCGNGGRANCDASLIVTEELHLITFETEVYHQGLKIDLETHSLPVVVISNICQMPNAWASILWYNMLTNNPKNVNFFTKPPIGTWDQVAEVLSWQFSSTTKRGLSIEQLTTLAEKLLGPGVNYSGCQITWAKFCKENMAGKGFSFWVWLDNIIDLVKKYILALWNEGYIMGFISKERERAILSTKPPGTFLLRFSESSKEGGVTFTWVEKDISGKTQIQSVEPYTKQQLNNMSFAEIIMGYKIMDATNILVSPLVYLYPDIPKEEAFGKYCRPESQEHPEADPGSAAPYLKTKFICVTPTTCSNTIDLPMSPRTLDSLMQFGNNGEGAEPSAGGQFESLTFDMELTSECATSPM
Procedure, shortened: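 Readout is reporter transcript quantified by RT-PCR and capillary electrophoresis, with 6-FAM primer extension and HpaI digestion. Total RNA is taken 24 h after dosing transiently transfected HepG2 carrying cis-regulated reporter units. Bidirectional fit against DMSO.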

[7] = ATG_TCF_b_cat_CIS: Attagene CIS-FACTORIAL HepG2 Assay for human T-Cell-Factor with beta-catenin (TCF/b-cat) (AID 2282965); conditions: HepG2 TCF/beta-catenin cis-reporter transcription, actives raise or lower the signal
Procedure, shortened: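 Measured: reporter mRNA in HepG2 transiently transfected with cis-promoter reporter units, 24 h after chemical addition. Fitting was bidirectional, DMSO as negative control.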

[8] = ATG_TAL_CIS: Attagene CIS-FACTORIAL HepG2 Assay for human TAL Basal Promoter (AID 2282966); conditions: HepG2 Attagene cis-factorial TAL promoter reporter; actives raise or lower the signal;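 further: background control endpoint measuring basal TAL promoter reporter mRNA not a specific factor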
Procedure, shortened: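 Background-control endpoint: basal TAL promoter reporter transcripts in transiently transfected HepG2, measured 24 h after dosing. Read-out by RT-PCR with fluorescent primer extension and capillary electrophoresis; gain or loss of signal fitted relative to DMSO.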

[9] = ATG_TGFb_CIS: Attagene CIS-FACTORIAL HepG2 Assay for human Transforming Growth Factor (TGF) (AID 2282967); conditions: HepG2 Attagene CIS TGFb reporter, mRNA transcription; actives raise or lower the signal
Procedure, shortened: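 Transient MRTU transfection of HepG2 (FuGene 6). Dose 24 h. TriZol RNA, oligo(dT) RT, PCR, 6-FAM primer extension, HpaI cut, CE. Bidirectional fit, DMSO = baseline.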

[10] = ATG_VDRE_CIS: Attagene CIS-FACTORIAL HepG2 Assay for human Vitamin D Receptor Element (VDRE) (AID 2282968); conditions: HepG2 VDRE cis-reporter transcription, actives raise or lower the signal
Procedure, shortened: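 Readout is VDRE-driven reporter mRNA reflecting endogenous factor activity in human HepG2 cells, sampled 24 h post-dose. Quantification used labelled RT-PCR products separated by capillary electrophoresis; bidirectional analysis relative to DMSO.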

[11] = biological target: X-box-binding protein 1 (Homo sapiens) (UniProt P17861); test: ATG_Xbp1_CIS: Attagene CIS-FACTORIAL HepG2 Assay for human X-box Binding Protein 1 (XBP1) (AID 2282972); conditions: HepG2 XBP1 cis-element reporter, Attagene multiplex; actives raise or lower the signal
Sequence of X-box-binding protein 1 (Homo sapiens) (P17861 whole entry, looked up): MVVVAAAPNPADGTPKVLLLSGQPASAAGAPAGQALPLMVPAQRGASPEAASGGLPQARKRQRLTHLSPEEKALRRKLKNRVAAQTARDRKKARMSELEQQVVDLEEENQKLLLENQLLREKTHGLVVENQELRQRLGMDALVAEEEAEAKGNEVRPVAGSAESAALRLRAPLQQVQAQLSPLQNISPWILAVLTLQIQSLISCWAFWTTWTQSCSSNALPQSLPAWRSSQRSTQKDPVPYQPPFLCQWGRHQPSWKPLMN
Procedure, shortened: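 Reporter transcripts were quantified by RT-PCR with fluorescent primer extension and capillary electrophoresis after 24 h chemical exposure. Cells: transiently transfected HepG2 carrying cis-regulated reporter constructs; data fitted bidirectionally relative to DMSO.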

[12] = ATG_M_19_TRANS: Attagene TRANS-FACTORIAL HepG2 Assay for M19 Transcription Factor (Internal Marker) (AID 2282974; active means hit-call score of the fitted dose curve at least 0.9, where 1 is the maximum); conditions: HepG2 Attagene TRANS-FACTORIAL M19 internal marker reporter
Procedure, shortened: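 After transfection of HepG2 with GAL4-UAS-driven reporter constructs, cells are dosed for 24 h. Total RNA is reverse-transcribed, reporter sequences PCR-amplified and labelled, then HpaI-digested and sized by capillary electrophoresis.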

[13] = ATG_TA_CIS: Attagene CIS-FACTORIAL HepG2 Assay for human TA Basal Promoter (AID 2282964); conditions: HepG2 Attagene CIS-factorial TA basal promoter reporter; actives raise or lower the signal
Procedure, shortened: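 Read-out: fluorescent reporter-transcript fragments resolved by capillary electrophoresis after RT-PCR and HpaI digestion. Source: HepG2 cells carrying transiently transfected multi-reporter cis constructs, treated 24 h. Endpoint fitted bidirectionally relative to DMSO.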

[14] = biological target: Nuclear receptor subfamily 1 group I member 3 (Homo sapiens) (UniProt Q14994); test: ATG_CAR_TRANS: Attagene TRANS-FACTORIAL HepG2 Assay for human Constitutive Androstane Receptor (CAR) (AID 2282969; active means hit-call score of the fitted dose curve at least 0.9, where 1 is the maximum;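 further: activators raise reporter mRNA above DMSO so AC50 marks induction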); conditions: HepG2 Attagene TRANS-FACTORIAL CAR reporter
Sequence of Nuclear receptor subfamily 1 group I member 3 (Homo sapiens) (Q14994 whole entry, looked up, the tested form may be a part): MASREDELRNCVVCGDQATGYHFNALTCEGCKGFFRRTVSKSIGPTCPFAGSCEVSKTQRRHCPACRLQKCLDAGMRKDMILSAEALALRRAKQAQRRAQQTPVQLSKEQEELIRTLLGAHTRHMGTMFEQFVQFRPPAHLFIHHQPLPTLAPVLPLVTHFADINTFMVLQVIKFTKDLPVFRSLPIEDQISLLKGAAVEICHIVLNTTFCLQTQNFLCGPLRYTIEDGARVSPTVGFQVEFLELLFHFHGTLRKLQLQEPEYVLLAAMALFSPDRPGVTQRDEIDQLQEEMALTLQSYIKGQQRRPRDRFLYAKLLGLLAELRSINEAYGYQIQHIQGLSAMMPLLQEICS
Procedure, shortened: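 Signal is reporter mRNA induction relative to DMSO, measured 24 h after dosing by RT-PCR with fluorescent primer extension and capillary electrophoresis. Human HepG2 liver cells carried transiently transfected chimeric NR-Gal4/GAL4-UAS reporter constructs.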

[15] = ATG_GAL4_TRANS: Attagene TRANS-FACTORIAL HepG2 Assay for GAL4 (Internal Marker) (AID 2282976; active means hit-call score of the fitted dose curve at least 0.9, where 1 is the maximum); conditions: HepG2 Attagene TRANS GAL4 internal marker reporter
Procedure, shortened: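 In transfected human HepG2 liver cells dosed 24 h, GAL4 reporter mRNA serves as a baseline marker. Detection by RT-PCR with fluorescent capillary electrophoresis, activity fitted upward relative to DMSO.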

[16] = ATG_PPRE_CIS: Attagene CIS-FACTORIAL HepG2 Assay for human Peroxisome Proliferator-activated Response Element (PPRE) (AID 2282958); conditions: HepG2 PPRE cis-element reporter, Attagene transcription factor profiling; actives raise or lower the signal
Procedure, shortened: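 Transcript-level reporter induction in transfected HepG2 cells after 24 h chemical exposure, quantified by fluorescence from RT-PCR products separated by capillary electrophoresis.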

[17] = biological target: Estrogen-related receptor gamma (Homo sapiens) (UniProt P62508); test: ATG_ERRg_TRANS: Attagene TRANS-FACTORIAL HepG2 Assay for human Estrogen-Related Receptor gamma (ERRg) (AID 2282977; active means hit-call score of the fitted dose curve at least 0.9, where 1 is the maximum;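 further: hits increase reporter signal over DMSO so potencies reflect activators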); conditions: HepG2 Attagene TRANS reporter, ERRg transactivation
Sequence of Estrogen-related receptor gamma (Homo sapiens) (P62508 whole entry, looked up, the tested form may be a part): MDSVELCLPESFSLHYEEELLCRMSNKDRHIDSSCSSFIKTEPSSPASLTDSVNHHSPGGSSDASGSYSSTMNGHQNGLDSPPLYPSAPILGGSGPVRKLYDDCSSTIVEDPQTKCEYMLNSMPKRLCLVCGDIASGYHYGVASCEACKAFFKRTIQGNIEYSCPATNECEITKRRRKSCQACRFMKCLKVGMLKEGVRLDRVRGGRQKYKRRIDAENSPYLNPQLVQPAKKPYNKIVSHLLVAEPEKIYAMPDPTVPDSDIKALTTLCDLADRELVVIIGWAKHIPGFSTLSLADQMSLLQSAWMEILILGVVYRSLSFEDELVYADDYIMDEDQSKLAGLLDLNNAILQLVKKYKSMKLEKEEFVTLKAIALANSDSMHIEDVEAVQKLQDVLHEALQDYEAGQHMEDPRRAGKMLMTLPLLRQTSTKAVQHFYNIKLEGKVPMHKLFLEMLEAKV
Procedure, shortened: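 Induction of reporter transcripts through a chimeric NR-Gal4 protein is quantified in transfected human HepG2 liver cells after 24 h chemical exposure, using RT-PCR with capillary electrophoresis detection and DMSO as baseline.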

[18] = ATG_RORE_CIS: Attagene CIS-FACTORIAL HepG2 Assay for human RAR-related Orphan Receptor Element (RORE) (AID 2282959); conditions: HepG2 Attagene cis-factorial RORE reporter, mRNA; actives raise or lower the signal
Procedure, shortened: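 Multiplexed reporter assay measuring mRNA induction from a cis promoter element in transiently transfected HepG2 cells after 24 h treatment. Detection via RT-PCR and capillary electrophoresis fluorescence; DMSO serves as baseline.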

[19] = biological target: Steroid hormone receptor ERR1 (Homo sapiens) (UniProt P11474); test: ATG_ERRa_TRANS: Attagene TRANS-FACTORIAL HepG2 Assay for human Estrogen-Related Receptor alpha (ERRa) (AID 2282971; active means hit-call score of the fitted dose curve at least 0.9, where 1 is the maximum); conditions: HepG2 Attagene TRANS reporter, ERRa transactivation
Sequence of Steroid hormone receptor ERR1 (Homo sapiens) (P11474 whole entry, looked up, the tested form may be a part): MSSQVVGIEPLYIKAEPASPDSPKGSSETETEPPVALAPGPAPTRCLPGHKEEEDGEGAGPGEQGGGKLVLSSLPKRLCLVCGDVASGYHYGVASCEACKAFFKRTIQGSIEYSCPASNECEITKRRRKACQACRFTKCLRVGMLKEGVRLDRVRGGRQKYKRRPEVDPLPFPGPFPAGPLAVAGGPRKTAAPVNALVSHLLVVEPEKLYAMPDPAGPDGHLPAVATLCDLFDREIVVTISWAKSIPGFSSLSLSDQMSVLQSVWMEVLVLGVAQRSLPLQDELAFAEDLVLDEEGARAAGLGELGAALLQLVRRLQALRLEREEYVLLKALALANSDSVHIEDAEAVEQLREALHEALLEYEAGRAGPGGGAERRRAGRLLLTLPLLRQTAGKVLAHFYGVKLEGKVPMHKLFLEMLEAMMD
Procedure, shortened: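 Reporter transcripts from ERRa-Gal4 chimera activity measured in transiently transfected human HepG2 cells 24 hours after dosing, using RT-PCR with 6-FAM primer extension, HpaI digestion and capillary electrophoresis; DMSO is baseline.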

Measured: AC50

CC(=O)O[C@@H]1C[C@@H]2CC[C@@]1(C)C2(C)C
inactive: [1] | [2] | [3] | [4] | [5] | [6] | [7] | [8] | [9] | [10] | [11] | [12]

N#Cc1cscn1
inactive: [1] | [3] | [4] | [5] | [6] | [13] | [7] | [8] | [14] | [11] | [15]
active: [2] 71.7 µM

CCCCCCCC/C=C\CCCCCCCC(=O)OCC
inactive: [1] | [16] | [3] | [4] | [5] | [6] | [13] | [7] | [9] | [10] | [11] | [12] | [17]

CCCCCCCCCCCCN1CCCCCC1=O
inactive: [1] | [16] | [18] | [3] | [4] | [5] | [6] | [13] | [7] | [10] | [14]
active: [11] 14.5 µM

CC(C)C(OC(=O)c1ccccc1)C(C)(C)COC(=O)c1ccccc1 (stereo unspecified)
inactive: [1] | [16] | [3] | [4] | [5] | [6] | [13] | [8] | [9] | [14] | [11] | [12]
active: [10] 1.52 µM

C=CC(=C)CCCC(C)(C)OC(C)=O
inactive: [1] | [16] | [18] | [4] | [5] | [6] | [13] | [7] | [8] | [9] | [10] | [19] | [11] | [12]
